Assay results: the OligoGym collection

Biological target: ZNF219
Assay: pooled miR-30 sensor sort-seq; sequence = guide strand
Conditions: shRNA
Further: reference of the scale not given here.

Row | Sequence | sensor-assay potency score (higher = more potent)
1 | TGTAGGTGATACTTGAGCGAGC | -0.911
2 | TCGCAGATGCACTTTGAGGTGA | -0.383
3 | TACTTGAGCGAGCCGGACTGGG | -1.26
4 | TTCCGCAGAAAGGACAATCCTT | -0.585
5 | TCCAACTCCAGCAACAGGCGTG | -0.967
6 | TTGCCTTTGCAGTAGGGGCAAC | -1.2
7 | TGGAGTATCGCTGCAGATCCAG | -1.26
8 | TAGTAGCGCGCGCTCTTCCAAC | -1.67
9 | TTGAGGTGATGTGCTGAGCGGA | -0.983

Biological target: ZNF233
Assay: as above
Conditions: shRNA

Row | Sequence | sensor-assay potency score (higher = more potent)
10 | TATCTCATTTTGATTCTTGTGT | 0.251
11 | TTTGCTGACACCTACTCTGATA | -0.77
12 | TATTAGGTCTTGATTACTGGTT | -0.618
13 | TTAATCTTACTTCTTGAAGGGT | -0.195
14 | TTAATTTACTTGTAAATTGTTC | -0.905
15 | TTTACTTGTAAATTGTTCCCAT | 0.845
16 | ATGTACACAACTTCTCTCCTGG | -0.0529
17 | TAATCTTACTTCTTGAAGGGTA | 0.461
18 | TCTTGTGTCCTGAACACCCATC | -0.866
19 | TTCTTGTGTCCTGAACACCCAT | -0.736
20 | TTTAGCAACTTGGACCTCTTGC | 0.0723
21 | TATCCTGTCACTTACTTCCCAT | -0.636

Biological target: ZNF24
Assay: as above
Conditions: shRNA

Row | Sequence | sensor-assay potency score (higher = more potent)
22 | TGGATGATGATCTCGAACCCAA | -0.874
23 | TTTCTCTTTCTTTCAAACCTGC | 0.00433
24 | TAAAAATTTGAGGAACACCCAT | -0.488
25 | TTTGTGTGCGTCTCTGGCCTGA | -0.444
26 | TAGTGCTCCATTTTCAGTCCTA | 0.194
27 | AAAAATTTGAGGAACACCCATA | -0.922
28 | TTCTGCATTGTGTCTTCTCTGA | 0.000948
29 | TCTTCTACTAGTACTTCCCGTT | 0.168
30 | TTGAGGAACACCCATACTGAGA | -1.26
31 | TAAGTATTGAATCTTCTTCCAC | -0.673
32 | TTCACTCTCCAAATCCTCCAGC | -0.297
33 | TAATGCTGAAGGAAGCTCCTGC | 0.616

Biological target: ZNF250
Assay: as above
Conditions: shRNA

Row | Sequence | sensor-assay potency score (higher = more potent)
34 | TTTGTGACACTGAATCGCCAAA | -1.66
35 | TGTCTTGTTGTGTACAGGCTGT | -0.552
36 | TGTATGTATCTTGTGATGCTGA | -0.256
37 | TACACTGCACACATAGGGCTTC | -0.55
38 | TTAACAGAGACTTCTCTTGGGC | -0.0398
39 | TAAGACCTGAACTTCACGGTGG | 0.671
40 | TTTTGTGACACTGAATCGCCAA | 0.484
